Data on 36 compounds can be found in PubChem BioAssay (NCI).

The structures appear in SMILES notation. The panel holds about 79,000 compounds, 15% with a hit somewhere; the sample as a whole holds those more often. A number with no mark means an inactive call. Activity calls are given as the source filed them. No stated cut-off is given here; in the data, active means growth inhibition above about 70%; inactive means the rest.

Test [1] can be described thus: NCI Yeast Anticancer Drug Screen. Data for the rad50 strain (AID 155).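 Further: 0% = growth of vehicle-only cultures of the same strain.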 The conditions noted are these: S. cerevisiae rad50 strain growth inhibition; at 50.0 µM; hits give high values. The method, boiled down:
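Growth of the mutant yeast was measured after compound exposure and referenced to vehicle-treated cultures.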

Test [2] in a line: NCI Yeast Anticancer Drug Screen. Data for the mec2-1 strain (AID 157). The conditions noted are these: S. cerevisiae mec2-1 strain, at 50.0 µM, hits give high values. In outline:
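Each compound was tested on mec2-1 yeast, a strain altered in DNA damage repair or cell cycle control. Growth inhibition is reported relative to vehicle.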

The nature of test [3]: NCI Yeast Anticancer Drug Screen. Data for the sgs1 mgt1 strain (AID 161).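 Further: 0% = growth of cultures given vehicle only.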 The conditions noted are these: S. cerevisiae sgs1 mgt1 strain, at 50.0 µM, hits give high values. The method, boiled down: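 Test agents were incubated with a DNA-repair-mutant yeast strain. Growth was then read and compared against vehicle-treated controls.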
Test [4] in a line: NCI Yeast Anticancer Drug Screen. Data for the cln2 rad14 strain (AID 165).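 Further: 0% = growth equal to vehicle treated cultures.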 The conditions noted are these: S. cerevisiae cln2 rad14 strain, at 50.0 µM, hits give high values. The method, boiled down:
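Test compounds were added to cln2 rad14 yeast cultures; inhibition of growth was then determined by comparison with vehicle treatment.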

Test [5] in a line: NCI Yeast Anticancer Drug Screen. Data for the bub3 strain (AID 167). The conditions noted are these: S. cerevisiae bub3 mutant strain, at 50.0 µM, hits give high values. In outline:
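Whole-cell yeast assay. The mutant strain was incubated with compounds, and growth inhibition was determined by comparison with vehicle-treated cells.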

Test [6] is described as follows: NCI Yeast Anticancer Drug Screen. Data for the mlh1 rad18 strain (AID 175). The conditions noted are these: S. cerevisiae mlh1 rad18 strain growth inhibition; at 50.0 µM; hits give high values. The method, boiled down:
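Inhibition values reflect reduced growth of mutant yeast versus vehicle-treated controls following compound exposure; the mutations affect DNA damage repair.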

Consider `CCOC(=O)/C=C(/C)C#N`, for which the growth inhibition in test [1] is -9.65%; in test [2], -3.7%; in test [3], -11.8%; in test [4], 7.4%; in test [5], 9.55%; in test [6], 2.9%.

`COC(=O)C1(O)CCC(C)CC1` (stereo unspecified): the growth inhibition in test [1] was 14.4%; in test [2], -9.25%; in test [3], -8.65%; in test [4] it was -26.3%; in test [5], 2.1%; in test [6], 14.8%.

Take `N#CC1CC12c1ccccc1C(=O)c1ccccc12` (stereo unspecified): the growth inhibition is -1.9% in test [1]; 0.25% in test [2]; 0.8% in test [3]; -16.1% in test [4]; -21.4% in test [5]; -4.75% in test [6].

For `CC1COS(=O)(=O)CS(=O)(=O)O1` (stereo unspecified), the growth inhibition is -61.2% in test [1]; -17.4% in test [2]; -15.8% in test [3]; -57.8% in test [4]; 6.7% in test [5]; -16.1% in test [6].

On to `O=C(COc1ccc(Cl)c(Cl)c1)NCc1ccc(Cl)cc1`, for which the growth inhibition in test [1] was 7.35%; in test [2] it was 13.2%; in test [3] it was 0.1%; in test [4] it was 5.3%; in test [5] it was 29.3%; in test [6] it was 49.5%.

Regarding `Cc1c([N+](=O)[O-])cc2c(c1[N+](=O)[O-])C(C)(C)C(C)CC2(C)C` (stereo unspecified), the growth inhibition in test [1] was 1.2%; in test [2], -15.8%; in test [3] it was 6.45%; in test [4], -15%; in test [5], 45.7%; in test [6] it was -10.9%.

Consider `CCc1c(O)nc(Nc2nc3ccccc3[nH]2)[nH]c1=O`, for which the growth inhibition in test [1] was -34.4%; in test [2], -21.8%; in test [3], -21.4%; in test [4] it was -23.5%; in test [5], -33%; in test [6], -56.5%.

Take `CC(C)(C)[Si](C)(C)OCC1OC(n2cc(I)c(=O)[nH]c2=O)C(O[Si](C)(C)C(C)(C)C)C1O[Si](C)(C)C(C)(C)C` (stereo unspecified): the growth inhibition in test [1] is -19.2%; in test [2], -16%; in test [3] it was -18.2%; in test [4] it was 14.8%; in test [5], 11.9%; in test [6], -33.5%.

Take `NC1C(=O)Nc2ccccc21` (stereo unspecified): the growth inhibition in test [1] was 1.85%; in test [2], 5.95%; in test [3], -5.75%; in test [4], -1.05%; in test [5], 8.35%; in test [6], 4.95%.

As to `COC(=O)c1ccc(/C=C/c2cc(O)ccc2O)cc1`, the growth inhibition is 16.5% in test [1]; 25.8% in test [2]; 56.6% in test [3]; 44.5% in test [4]; 52.5% in test [5]; 75% (active) in test [6].

As to `C=C1[C@H](OCC(C)C)[C@@H](OCC(C)C)[C@@H](O)C(C)(C)/C=C/[C@H](C)C(=O)[C@@]2(O)C[C@H](C)[C@H](O)[C@@H]2[C@H]1OCC(C)C`, the growth inhibition in test [1] was -37.9%; in test [2], -45%; in test [3] it was -9.85%; in test [4] it was -36.3%; in test [5] it was -12.8%; in test [6], -68.8%.

`Cn1c(=O)c2nc(SC3CCCCC3)n(C)c2n(C)c1=O`: the growth inhibition is -12.7% in test [1]; -9.05% in test [2]; -9.85% in test [3]; -28.3% in test [4]; 4.5% in test [5]; -15.3% in test [6].

On to `COc1ccc(C2OCC(COC(C)=O)O2)cc1OC` (stereo unspecified), for which the growth inhibition in test [1] is -11%; in test [2], 6.4%; in test [3] it was 1.2%; in test [4], -17.9%; in test [5], 26.5%; in test [6] it was 10.4%.

As for `COc1ccc2nc(-c3ccccc3)cc(N=[N+]=[N-])c2c1`, the growth inhibition is 1.9% in test [1]; -0.85% in test [2]; -12.7% in test [3]; -5.35% in test [4]; -23.1% in test [5]; -12% in test [6].

As for `CCN(Cc1cc(Cl)cc(C)c1O)Cc1c(O)ccc2ccccc12`, the growth inhibition in test [1] is 99.5% (active); in test [2] it was 99.2% (active); in test [3], 99.3% (active); in test [4], 99.3% (active); in test [5] it was 98.6% (active); in test [6], 99.7% (active).

Turning to `C=C(C)CCCC(C)C(O)C=O` (stereo unspecified), the growth inhibition in test [1] was -8.85%; in test [2] it was 1.15%; in test [3], 1.55%; in test [4], 1.75%; in test [5], -5.35%; in test [6], -12.7%.

With `CCCCCC#CC(=O)OCC`, the growth inhibition in test [1] was 0.6%; in test [2], -0.9%; in test [3], -6.25%; in test [4] it was 10.1%; in test [5] it was -11.9%; in test [6], 15.8%.

For `O=C1c2ccccc2C(=O)N1/N=C/c1ccc([N+](=O)[O-])cc1`, the growth inhibition in test [1] is -4.4%; in test [2] it was -17%; in test [3], -16.3%; in test [4] it was -11.5%; in test [5], -13.9%; in test [6], -22.5%.

For the compound `CC(C)=NNS(=O)(=O)c1ccc(C)cc1`, the growth inhibition in test [1] is -7.7%; in test [2] it was 14.6%; in test [3], 2.65%; in test [4], 7.2%; in test [5], -14.2%; in test [6], -7.55%.

Regarding `CCCCCCC(C)Oc1ccccc1Cl` (stereo unspecified), the growth inhibition was 5.35% in test [1]; -11.5% in test [2]; 7.9% in test [3]; -23.9% in test [4]; 6.4% in test [5]; -20.6% in test [6].

As to `O=c1c2ccccc2[nH]c2ccc(Br)cc12`, the growth inhibition is 8.25% in test [1]; 2.2% in test [2]; 3.8% in test [3]; -6.1% in test [4]; 2.95% in test [5]; 17.8% in test [6].

In the case of `C/C(=C\c1ccc(Cl)cc1)C(C)(C)C(=O)O`, the growth inhibition in test [1] is 15.1%; in test [2], -23.2%; in test [3], -1.25%; in test [4] it was -6.95%; in test [5] it was 11%; in test [6], 19.6%.

In the case of `CCCCCCCCCCCCCCCC(=O)OCC1OC(OC2(COC(=O)CCCCCCCCCCCCCCC)OC(COC(=O)CCCCCCCCCCCCCCC)C(OC(=O)CCCCCCCCCCCCCCC)C2OC(=O)CCCCCCCCCCCCCCC)C(OC(=O)CCCCCCCCCCCCCCC)C(OC(=O)CCCCCCCCCCCCCCC)C1OC(=O)CCCCCCCCCCCCCCC` (stereo unspecified), the growth inhibition in test [1] was -6.25%; in test [2], -26%; in test [3] it was -34.1%; in test [4], -14.7%; in test [5], -13.9%; in test [6], -6%.

In the case of `C=C1C(=O)C[C@H]2[C@H]3CC[C@H](C(=O)O)[C@]12CC3(C)C`, the growth inhibition was 90.8% (active) in test [1]; 93.8% (active) in test [2]; 93.8% (active) in test [3]; 87.7% (active) in test [4]; 92.2% (active) in test [5]; 92.1% (active) in test [6].

As for `CC(=O)N1CN=C2Sc3ccccc3N2C1`, the growth inhibition is 4.05% in test [1]; 0.2% in test [2]; 8.45% in test [3]; -16% in test [4]; 13.2% in test [5]; 18.5% in test [6].

`NC(CSCCC(=O)O)C(=O)O` (stereo unspecified): the growth inhibition in test [1] was -16.9%; in test [2], -10.3%; in test [3], -7.45%; in test [4], -39.6%; in test [5] it was -3.05%; in test [6], -12.4%.

On to `O=c1oc2c3ccc4ccccc4c3n(Cc3nc4ccccc4[nH]3)c2c2ccccc12`, for which the growth inhibition in test [1] was 22.1%; in test [2] it was 12.2%; in test [3] it was 19.7%; in test [4] it was 28.6%; in test [5], 14.6%; in test [6] it was 25.2%.

`Cn1cnc2c(=S)nc[nH]c21`: the growth inhibition is 7.75% in test [1]; -10% in test [2]; -25.1% in test [3]; -9.9% in test [4]; -8.75% in test [5]; -20.9% in test [6].

Consider `OCCCCCCOc1ccc(-c2cc(-c3ccccn3)nc(-c3ccccn3)c2)cc1`, for which the growth inhibition in test [1] is 52%; in test [2], 67.5%; in test [3], 68.9%; in test [4], 64.9%; in test [5] it was 70.5% (active); in test [6], 65.5%.

In the case of `Cc1c(F)c(Br)c([N+](=O)[O-])c(C)c1[N+](=O)[O-]`, the growth inhibition in test [1] is -7.15%; in test [2] it was 5.45%; in test [3], -8.8%; in test [4], -4.15%; in test [5], -1.2%; in test [6], -17.9%.

In the case of `Cc1[nH]c2ccc(C(=O)NN)cc2c1CC(=O)NN`, the growth inhibition is 12.2% in test [1]; 8.45% in test [2]; 14.8% in test [3]; -23.1% in test [4]; 6.55% in test [5]; 25.1% in test [6].

On to `COc1cccc(-c2cc(=O)c3cc(N4CCCC4)ccc3[nH]2)c1`, for which the growth inhibition is -26.3% in test [1]; -15.2% in test [2]; -19.9% in test [3]; 8.6% in test [4]; -21.6% in test [5]; -19.1% in test [6].

Consider `COc1ccc(CC(NC(=O)OCc2ccccc2)C(=O)O)cc1` (stereo unspecified), for which the growth inhibition in test [1] is 1.15%; in test [2], 4.15%; in test [3], 2.7%; in test [4], -52.1%; in test [5] it was 18.7%; in test [6] it was 6.6%.

In the case of `O=CC(=O)c1ccc(F)cc1`, the growth inhibition in test [1] was -20.2%; in test [2], -10%; in test [3], -0.15%; in test [4], -15.2%; in test [5] it was -8.55%; in test [6] it was 2%.

Regarding `CCOC(=O)C(=NNc1cc(OC)c(Cl)cc1OC)C(=O)OCC`, the growth inhibition in test [1] is 8.25%; in test [2], -9.95%; in test [3] it was -7.4%; in test [4], -25.4%; in test [5] it was 1.7%; in test [6], 6.05%.

For the compound `Cc1nc(C)c(N2CCN(C#N)CC2)c(=O)[nH]1`, the growth inhibition in test [1] is -52.6%; in test [2], -23.6%; in test [3], -29.1%; in test [4], 0.35%; in test [5], -11.7%; in test [6] it was -40.2%.
